# According to PubChem BioAssay (Tox21):
# Values without a mark were called inactive. Inconclusive results are not listed. Where a call stands in place of a potency, no number is given. Active and inactive are the calls of the source. Calls come from the whole dose curve.
# Legend:
# [1] = molecular target: Acetylcholinesterase (Homo sapiens) (UniProt P22303); assay: Acetylcholinesterase (AChE) small molecule antagonists: colormetric cell-based qHTS assay (AID 1347395); note: nearly all actives have a fitted effect of over 30% in size; note: potency is the fitted concentration of half-maximal effect
# Method in brief: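 Cells (SH-SY5Y, 2,000 per well) are seeded and left overnight at 37 C. Compound is added for 30 min, then DTNB and acetylthiocholine for a further 90 min at 37 C before absorbance-based thiocholine detection.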
# [2] = molecular target: Acetylcholinesterase (Homo sapiens) (UniProt P22303); assay: Acetylcholinesterase (AChE) small molecule antagonists: enzyme-based qHTS assay (AID 1347397); conditions: Potency: AChE enzyme activity inhibition; outcome: AChE enzyme activity inhibition; note: nearly all actives have a fitted effect of over 55% in size; note: potency is the fitted concentration of half-maximal effect
# Method in brief: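 Absorbance-based detection of thiocholine with DTNB served as the read-out. Recombinant human AChE was exposed to compound for 30 min at RT before a 10 min RT incubation with acetylthiocholine.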
# [3] = molecular target: Acetylcholinesterase (Homo sapiens) (UniProt P22303); assay: Acetylcholinesterase (AChE) small molecule antagonists: enzyme-based qHTS assay with human liver microsomes (AID 1347399); conditions: Potency: qHTS inhibition; outcome: qHTS inhibition; note: nearly all actives have a fitted effect of over 60% in size
# Method in brief: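 Recombinant human AChE (50 mU/mL in the enzyme mix) and human liver microsomes (0.25 mg/mL final) were preincubated with compound and NADPH (0.25 mg/mL final) for 30 min at 37 C. Acetylthiocholine/DTNB was then added; thiocholine was read colorimetrically after 10 min at room temperature.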
# [4] = molecular target: Acetylcholinesterase (Homo sapiens) (UniProt P22303); assay: Acetylcholinesterase (AChE) small molecule antagonists: fluorescence cell-based qHTS assay (AID 1347398); conditions: Potency: AChE activity; outcome: AChE activity; note: nearly all actives have a fitted effect of over 50% in size; note: potency is the fitted concentration of half-maximal effect
# Method in brief: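 Fluorimetric cell-based assay: intact SH-SY5Y cells, 30 min compound preincubation at 37 C, acetylthiocholine substrate with thiol probe Thiolite Green, 40 min RT development, fluorescence 490/520 nm.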
# Sequence of Acetylcholinesterase (Homo sapiens) (P22303 whole entry, looked up): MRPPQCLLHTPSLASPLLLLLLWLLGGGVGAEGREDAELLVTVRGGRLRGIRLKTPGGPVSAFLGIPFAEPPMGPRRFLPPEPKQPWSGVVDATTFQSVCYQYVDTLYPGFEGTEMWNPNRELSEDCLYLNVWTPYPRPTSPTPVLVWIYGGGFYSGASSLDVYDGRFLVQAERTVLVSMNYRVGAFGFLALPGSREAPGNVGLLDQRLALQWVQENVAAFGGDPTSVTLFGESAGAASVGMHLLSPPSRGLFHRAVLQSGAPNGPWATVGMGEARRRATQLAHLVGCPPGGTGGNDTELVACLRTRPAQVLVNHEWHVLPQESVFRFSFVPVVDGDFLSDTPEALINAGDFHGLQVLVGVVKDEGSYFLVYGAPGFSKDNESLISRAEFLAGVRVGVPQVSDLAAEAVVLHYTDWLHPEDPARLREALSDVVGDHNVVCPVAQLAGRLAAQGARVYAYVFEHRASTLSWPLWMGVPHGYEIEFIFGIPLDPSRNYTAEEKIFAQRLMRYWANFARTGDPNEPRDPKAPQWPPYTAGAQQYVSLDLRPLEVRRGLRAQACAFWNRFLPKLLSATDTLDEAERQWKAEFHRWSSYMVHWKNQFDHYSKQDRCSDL
smiles,measurement,setting,value
COC(=O)c1ccc(NC(C)=O)cc1OC,Potency,[1],inactive
same,Potency,[2],inactive
same,Potency,[3],inactive
CCCOc1sc(C(=O)N2CCC(c3cc(CN)ccc3F)CC2)c(C)c1Br,Potency,[1],inactive
same,Potency,[2],73 µM (active)
same,Potency,[3],inactive
Cc1ccc(C(=O)C(=O)O)cc1C,Potency,[1],inactive
same,Potency,[2],inactive
same,Potency,[3],inactive
OCCN1CCN(CCCN2c3ccccc3Sc3ccc(C(F)(F)F)cc32)CC1,Potency,[1],inactive
same,Potency,[2],inactive
same,Potency,[3],inactive
COc1ccc2nc(SCc3ncc(C)c(OC)c3C)[nH]c2c1,Potency,[1],inactive
same,Potency,[2],inactive
same,Potency,[3],inactive
CC(S)C(=O)NCC(=O)O (stereo unspecified),Potency,[1],inactive
same,Potency,[4],inactive
c1ccc(C(O[C@@H]2CCCN(CCc3ccc4c(c3)OCO4)C2)c2ccccc2)cc1,Potency,[1],inactive
same,Potency,[2],inactive
same,Potency,[3],inactive
CCCCCC=CCC=CCCCCCCCC(=O)OCC,Potency,[1],inactive
same,Potency,[2],inactive
same,Potency,[3],inactive
Cc1c(C)c2c(c(C)c1OC(=O)CCC(=O)OCCO)CC[C@@](C)(CCC[C@H](C)CCC[C@H](C)CCCC(C)C)O2,Potency,[1],inactive
same,Potency,[2],inactive
same,Potency,[3],inactive
CCCCCN=C(N)N/N=C/c1c[nH]c2ccc(OC)cc12,Potency,[1],inactive
same,Potency,[2],inactive
same,Potency,[3],inactive
CN(C/C=C/c1ccccc1)Cc1cccc2ccccc12,outcome,[1],inactive
same,outcome,[2],inactive
same,outcome,[3],inactive
COc1c(N2C[C@@H]3CCCN[C@@H]3C2)c(F)cc2c(=O)c(C(=O)O)cn(C3CC3)c12,Potency,[1],inactive
same,Potency,[2],inactive
same,Potency,[3],inactive
CC1(COc2ccc(CC3SC(=O)NC3=O)cc2)CCCCC1 (stereo unspecified),Potency,[1],inactive
same,Potency,[2],inactive
same,Potency,[3],inactive
CCCCOc1cc(C(=O)OCCN(CC)CC)ccc1N,Potency,[1],inactive
same,Potency,[2],inactive
same,Potency,[3],inactive
O=C(C1CCCCC1)N1CC(=O)N2CCCc3ccccc3C2C1 (stereo unspecified),Potency,[1],inactive
same,Potency,[2],inactive
same,Potency,[3],inactive
COC(=O)CSc1cc(N=c2sc(=O)n3n2CCCC3)c(F)cc1Cl,Potency,[1],inactive
same,Potency,[2],inactive
same,Potency,[3],inactive
C/C=C/C(=O)CC,"activity, negative = inhibition",[1],0.402% [at 23.6 µM]
same,"activity change, negative = inhibition",[4],-7.93% [at 23.8 µM]
FC(F)OC(Cl)C(F)(F)F (stereo unspecified),Potency,[1],inactive
same,Potency,[4],inactive
CCN(CC)c1ccc(N)cc1,Potency,[1],32.6 µM (active)
same,Potency,[4],32.6 µM (active)
same,Potency,[3],inactive
O=C1C=CC(=O)N1c1cccc(N2C(=O)C=CC2=O)c1,Potency,[1],inactive
same,Potency,[4],44.8 µM (active)
same,Potency,[3],inactive
C=CCCCCCCCCCCCC,Potency,[1],inactive
same,Potency,[4],inactive
same,Potency,[3],inactive
O=C(Nc1ccc(S(=O)(=O)N2CCOCC2)cc1)c1cc(Cl)ccc1NS(=O)(=O)c1ccc(Cl)s1,Potency,[1],inactive
same,Potency,[4],inactive
same,Potency,[3],inactive
CCCCCCCCOC(=O)c1cc(O)c(O)c(O)c1,Potency,[1],inactive
same,Potency,[4],inactive
same,Potency,[3],inactive
COC(=O)c1ccc(OC)cc1,Potency,[1],inactive
same,Potency,[4],inactive
same,Potency,[3],inactive
c1ccc(-c2ccc(C(c3ccccc3)n3ccnc3)cc2)cc1 (stereo unspecified),Potency,[1],inactive
same,Potency,[4],inactive
same,Potency,[3],inactive
Nc1c(N=Nc2ccc(-c3ccc(N=Nc4cc(S(=O)(=O)O)c5ccccc5c4N)cc3)cc2)cc(S(=O)(=O)O)c2ccccc12,Potency,[1],79.6 µM (active)
same,Potency,[4],71 µM (active)
same,Potency,[3],inactive
CCOC(=O)c1ccccc1OC,Potency,[1],inactive
same,Potency,[4],inactive
same,Potency,[3],inactive
CCCCCCCCCCc1ccccc1,Potency,[1],inactive
same,Potency,[4],inactive
same,Potency,[3],inactive
CSC(=O)c1cccc2nnsc12,Potency,[1],35.6 µM (active)
same,Potency,[4],39.9 µM (active)
same,Potency,[3],inactive
O=S1(=O)CCCC1,Potency,[1],inactive
same,Potency,[4],inactive
same,Potency,[3],inactive
CC(C)COC(=O)CC(C(=O)OCC(C)C)S(=O)(=O)O (stereo unspecified),Potency,[1],inactive
same,Potency,[4],inactive
same,Potency,[3],inactive
N#CCN(CC#N)CCN(CC#N)CC#N,Potency,[1],inactive
same,Potency,[4],inactive
same,Potency,[3],inactive
CC(=O)O[C@H]1C[C@@H]2CC[C@@H]3[C@H](CC[C@@]4(C)[C@H]3C[C@H]([N+]3(C)CCCCC3)[C@@H]4OC(C)=O)[C@@]2(C)C[C@@H]1N1CCCCC1,Potency,[1],17.4 µM (active)
same,Potency,[4],6.92 µM (active)
same,Potency,[3],inactive
